# Source: PubChem BioAssay (Broad Institute)
# PvdQ inh – P. aeruginosa PvdQ acylase inhibitors, primary screen, biochemical, fluorescence, plate reader and imaging, single point; inhibition, % at 10 µM; purified PvdQ acylase; hit rate 0.063% among 340,000; PvdQ acylase [Pseudomonas aeruginosa LESB58]; AID 488965, 2010; in the data active means inhibition above about 30%, passing the limit was not always enough;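 further: 0% = vehicle neutral wells and 100% = reference inhibitor wells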
# dFosB activator – activators of delta FosB homodimer, primary screen, biochemical, fluorescence polarization, TAMRA-CDK5 oligo, single point; hit rate 0.99% among 340,000; activation, % at 25 µM; purified delta FosB; percent of positive-control signal above neutral wells; Protein FosB (Mus musculus), P13346;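 active means mean activation above about 17%, with every replicate also reaching it, limit read from the data, passing the limit was not always enough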
# RAD54 inh – inhibitors of human RAD54 branch migration, primary screen, biochemical, fluorescence, single point; hit rate 0.14% among 360,000; DNA repair and recombination protein RAD54-like (Homo sapiens), Q92698; inhibition, % at 10.4 µM; RAD54 Holliday junction branch migration, FAM/BHQ fluorescence;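 active means mean normalized replicate activity at least 40 and at least half of replicates scoring 40 or more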;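 further: 0% = median of neutral control wells and 100% = median of positive control wells; inhibitors cause a drop in the FAM fluorescence signal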
# Target sequence (Q92698 whole entry, looked up): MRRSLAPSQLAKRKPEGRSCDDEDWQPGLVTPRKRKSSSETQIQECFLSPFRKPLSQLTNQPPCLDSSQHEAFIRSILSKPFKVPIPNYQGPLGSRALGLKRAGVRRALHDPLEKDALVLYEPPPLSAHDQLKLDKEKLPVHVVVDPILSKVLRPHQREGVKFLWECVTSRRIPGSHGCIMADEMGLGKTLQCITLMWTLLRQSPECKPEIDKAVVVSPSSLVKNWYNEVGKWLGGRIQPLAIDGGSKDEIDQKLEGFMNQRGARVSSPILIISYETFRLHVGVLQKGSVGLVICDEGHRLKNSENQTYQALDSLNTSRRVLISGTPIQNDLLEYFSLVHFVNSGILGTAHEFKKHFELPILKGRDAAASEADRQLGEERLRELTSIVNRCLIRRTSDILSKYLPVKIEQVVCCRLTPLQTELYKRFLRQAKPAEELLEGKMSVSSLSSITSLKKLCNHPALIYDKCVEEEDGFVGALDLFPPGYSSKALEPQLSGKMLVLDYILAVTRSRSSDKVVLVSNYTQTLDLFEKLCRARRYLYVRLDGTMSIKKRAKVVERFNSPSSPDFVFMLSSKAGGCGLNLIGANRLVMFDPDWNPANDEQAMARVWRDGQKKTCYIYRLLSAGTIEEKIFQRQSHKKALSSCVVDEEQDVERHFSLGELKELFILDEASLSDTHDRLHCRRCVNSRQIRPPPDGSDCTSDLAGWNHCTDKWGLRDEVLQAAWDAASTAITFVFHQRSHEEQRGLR
# RAD52 inh – RAD52 DNA annealing inhibitors, primary screen, biochemical, FRET, single point, set 2. DNA repair protein RAD52 homolog (Homo sapiens), P43351. recombinant RAD52 DNA annealing, FRET fluorescence. hit rate 0.46% among 360,000. inhibition, % at 18.7 µM;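 active means every replicate showing at least 50% inhibition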
# Glyco luc inh – increase of ERlucT glycosylation luciferase signal, primary screen, N-linked glycosylation inhibitor project, D54 ERlucT cells, luminescence, set 2; D54 ERlucT glycosylation luciferase reporter, 24 h; percent of 100 nM tunicamycin response; reporter increase, % at 12.5 µM; hit rate 0.23% among 360,000;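 active means mean luciferase reporter signal, scaled so untreated is 0 and the glycosylation-blocking control 100, at or above a set limit in every replicate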;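 further: luciferase carries N-glycosylation sites so blocking glycosylation raises the light; 0% = median of neutral control wells and 100% = median of 100 nM tunicamycin wells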
# CFTR F508del cor – F508del CFTR correction, initial screen, CFBE line, single point; CFBE cells, YFP halide quenching; stimulated with forskolin plus potentiator P3; % fluorescence drop versus neutral controls; activity (quench increase), % at 7.58 µM; hit rate 0.36% among 350,000; AID 720511, 2013;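 active means mean added fluorescence quench of at least 8% versus neutral control, with both replicates also reaching 8%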;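 further: cells transiently co-express mutant CFTR-F508del with the halide-sensitive YFP; corrector assay measuring rescue of mutant channel to the surface after 24 h compound exposure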
# * hit, by the source's call; x = not tested or not shown; ! = not confirmed by another sample. Most compounds without a hit are left out; they make up all but 1.5% or so of the library.
SMILES,PvdQ inh,dFosB activator,RAD54 inh,RAD52 inh,Glyco luc inh,CFTR F508del cor
CC(=O)Nc1ccc(S(=O)(=O)Oc2ccc(/C=C3\SC(N)=NC3=O)cc2)cc1,-6.5,130.2*,x,-16.6,-1.4,-1.3
C[C@@H]1CCCCO[C@@H](CN(C)Cc2ccc(C(=O)O)cc2)[C@@H](C)CN([C@@H](C)CO)C(=O)c2cc(NC(=O)c3ccncc3)ccc2O1,x,x,4.0,104.9*,x,-0.8
CC(=O)Oc1c(C)cc(Cl)cc1C(=O)Nc1ccc([N+](=O)[O-])cc1Cl,-9.2,-6.6,x,-10.0,-9.1,13.4*
Cc1ccccc1-c1ccc(C2[C@@H]3CN(C(=O)Cc4ccncc4)C[C@H]2N3)cc1 (stereo partly specified),x,x,x,x,x,-0.5
NC(=O)c1cc(Cc2ccccc2)sc1NC(=O)c1ccco1,-14.7,75.2*,10.9,-21.3,-1.7,3.4
Cc1cc(C)c2sc(NC(=O)c3ccc([N+](=O)[O-])o3)nc2c1,-15.6,12.4,-3.5,-12.3,44.0*,-0.4
O=S(=O)(c1ccc(F)c(F)c1)N1CCCc2ccccc21,-10.9,-10.7,1.8,-2.0,-5.3,0.7
COc1ccc(-n2c(SCC(=O)Nc3cc(C)on3)nc3c([nH]c4ccccc43)c2=O)cc1OC,2.6,24.6*,-4.3,2.0,-2.9,0.9
CN(C)C(=O)c1ccc(-c2ccc(C3[C@H]4CNC[C@@H]3N4C(=O)Nc3cccc(Cl)c3)cc2)cc1 (stereo partly specified),x,x,x,55.8*,x,0.2
COc1ccccc1NC(=O)c1nnn(CC(=O)Nc2cccc(SC)c2)c1N,-13.2,1.6,-1.5,x,0.8,x
C[C@@H]1CCCCO[C@H](CN(C)C(=O)NC2CCCCC2)[C@H](C)CN([C@@H](C)CO)C(=O)c2cc(NS(=O)(=O)c3ccccc3)ccc2O1,x,x,2.4,-45.3,x,1.6
O=C(Cn1c(O)c(/C=C2\C=Nc3ccccc32)sc1=O)N1CCOCC1,-12.0,-1.2,x,-13.4,0.3,-1.4
CC(C(=O)NC1CCCC1)N1CCN(S(=O)(=O)c2ccc(C(C)(C)C)cc2)CC1 (stereo unspecified),1.8,-17.6,-5.4,-16.3,0.8,13.3*
Nc1cc(=O)[nH]c(SCC(=O)Nc2cc(S(=O)(=O)N3CCOCC3)ccc2Cl)n1,-12.5,-6.1,x,-8.9,0.5,2.4
COc1ccc2c3c(n(C)c2c1)[C@H](CO)N(C)CC31CCN(CC2CC2)CC1,x,x,x,x,x,0.7
Cc1cc(C2=NNC(=NC3CC3)SC2)c(C)n1Cc1ccco1,-8.5,-5.7,x,-17.5,-9.4,x
CC(=O)Nc1ccc(NC(=O)C(C)OC(=O)c2ccc(S(=O)(=O)N3CCCCC3)cc2)cc1 (stereo unspecified),1.1,58.2*,-1.5,-3.7,-4.8,-1.7
Cc1nn(-c2ccccc2)c(N)c1Sc1ccc([N+](=O)[O-])cc1,-3.1,-0.3,x,x,0.8,x
Cc1ccc2c(c1)[C@H]1[C@H](CO2)[C@H](c2ccccc2)[C@]2(C)C(=O)Nc3cc(F)c(F)cc3C(=O)N12,-14.9,2.3,-8.7,-2.1,11.3,4.1
Cc1ccc(CSc2nnc(-c3ccc(S(=O)(=O)N4CCCC4)cc3)o2)cc1,-8.2,7.5,3.4,x,-1.8,x
Cc1noc(C)c1S(=O)(=O)Nc1ccc2c(c1)C(=O)N([C@H](C)CO)C[C@@H](C)[C@H](CN(C)S(=O)(=O)c1ccc(F)cc1)OCCCC[C@@H](C)O2,x,x,-8.1,58.6*,x,-1.6
CN1CCN(c2nc3ccccn3c(=O)c2C=O)CC1,-5.3,4.4,8.2,x,1.3,x
